Assay outcomes from PubChem.
SENP7 block – inhibitors of human SENP7 protease; Q9BQF6; recombinant SENP7, Z-RLRGG-aminoluciferin luminescence, 40 min; inhibition, % at 5 µM; actives 1.5% (n = 330,000); AID 434973;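 active = inhibition above about 50% at the single test dose, limit read from the data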
Platelet DG rel – modulates dense granule release in human platelets; human platelet-rich plasma, SFLLRN dense granule ATP release, luminescence; inhibition, %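 (compounds screened at 7.5 µM in platelet-rich plasma)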; actives 0.22% (n = 300,000);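 active = mean replicate score, as percent of positive control, at or above 50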
SENP8 block-1 – SENP8 protease inhibition. Q96LD8. purified SENP8, Z-RLRGG-aminoluciferin cleavage, luminescence. inhibition, % at 10 µM. actives 1.2% (n = 330,000); in the data active = inhibition above about 50%
SENP6 block – SENP6 protease inhibition; Recombinant SENP6 catalytic domain, aminoluciferin luminescence; inhibition, % at 10 µM; actives 1.8% (n = 330,000); AID 2599;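 active = inhibition above about 50% at the single tested dose, limit read from the data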
Target sequence (Q9GZR1 628-1112 limits assumed): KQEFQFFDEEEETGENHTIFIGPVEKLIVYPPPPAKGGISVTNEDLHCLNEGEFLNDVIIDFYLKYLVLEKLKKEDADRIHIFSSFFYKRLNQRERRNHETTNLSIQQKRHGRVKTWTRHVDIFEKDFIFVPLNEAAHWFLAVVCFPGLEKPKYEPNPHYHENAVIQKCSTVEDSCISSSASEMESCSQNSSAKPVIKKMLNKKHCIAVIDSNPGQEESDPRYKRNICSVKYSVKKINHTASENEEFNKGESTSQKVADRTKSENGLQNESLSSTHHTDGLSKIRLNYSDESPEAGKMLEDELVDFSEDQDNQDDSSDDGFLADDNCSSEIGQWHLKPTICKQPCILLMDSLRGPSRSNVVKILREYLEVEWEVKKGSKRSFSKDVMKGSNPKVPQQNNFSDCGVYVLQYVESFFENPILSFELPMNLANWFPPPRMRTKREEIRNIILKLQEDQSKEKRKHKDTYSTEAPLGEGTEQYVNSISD
SENP8 block-2 – blocks human SENP8 cleavage of Nedd8 substrate | recombinant SENP8, Nedd8 substrate fluorescence | AID 602440 | Q96LD8 | actives 0.64% (n = 360,000) | inhibition, % at 20 µM; in the data active = inhibition mostly above about 40%, no sharp cut-off; inactive = mostly below about 27%
SENP8 conf – human SENP8 inhibition, confirmed | actives 40% (n = 6,200) | Recombinant SENP8, Z-RLRGG-aminoluciferin luminescence, 60 min | inhibition, % at 12.5 µM | shares compounds with SENP7 block;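 active = mean inhibition across replicates above about 50%, limit read from the data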
SENP6 conf – human SENP6 inhibition, confirmed. inhibition, % at 12.5 µM. recombinant SENP6, Z-RLRGG-aminoluciferin luminescence. shares compounds with SENP7 block. actives 58% (n = 6,200)
SENP7 confirm – confirmation of human SENP7 protease inhibitors; shares compounds with SENP7 block; recombinant SENP7, Z-RLRGG-aminoluciferin luminescence, 40 min; inhibition, % at 12.5 µM; actives 69% (n = 6,200); AID 488917
Casp3 select – caspase-3 inhibition (SENP selectivity assay) | shares compounds with SENP7 block | purified caspase-3, Z-DEVD-aminoluciferin luminescence, 60 min | inhibition, % at 12.5 µM | actives 60% (n = 6,200);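 active = mean inhibition above about 50%, limit read from the data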
SENP luc ctr – counter-screen for SENP inhibitors: luminescence interference; shares compounds with SENP7 block; Pre-incubated SENP8/Z-RLRGG-aminoluciferin, luciferase luminescence interference; inhibition, % at 12.5 µM; actives 39% (n = 6,200); AID 488919;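 active = mean inhibition above about 50% when retested at one dose, limit read from the data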
Of the large screens only hits and unclear results are named; the others gave an inactive call (follow-up assays come after a bar, where shown). Rows were chosen to be rich in hits. Some 2.4% of all compounds tested hit in one or more screens of this group.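 Rule for the calls, unless noted: active = mean inhibition above about 50% in the one-dose retest (limit read from the data); inactive = the rest.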

CCOC(=O)/C(=C/c1c(C)n(C)c2ccc([N+](=O)[O-])cc12)C(C)=O	none
Cc1cccc(NC(=O)Nc2ccc(S(=O)(=O)Nc3onc(C)c3C)cc2)c1	SENP8 block-1 83, SENP6 block 77 (no result: Platelet DG rel) | SENP8 conf 88 | SENP6 conf 85 | SENP7 confirm 94 | Casp3 select 87 | SENP luc ctr 52
COc1ccc(C(=O)Nc2nnc(-c3cccs3)s2)cc1	SENP7 block 56 | SENP8 conf inactive | SENP6 conf inactive | SENP7 confirm inactive | Casp3 select inactive | SENP luc ctr inactive
Oc1cccc(C=NNc2ccccn2)c1	none (no result: SENP7 block, Platelet DG rel, SENP8 block-1, SENP6 block)
O=C(Cc1ccccc1F)NNC(=O)c1ccncc1	none
CC(=O)Oc1c(C)cc(Cl)cc1C(=O)Nc1ccc([N+](=O)[O-])cc1Cl	SENP7 block 97.6, SENP6 block 84.1 | SENP8 conf inactive | SENP6 conf inactive | SENP7 confirm inactive | Casp3 select inactive | SENP luc ctr inactive
O=S(=O)(/N=C(/NC(=S)Nc1ccccc1)c1ccccc1)c1ccc(Cl)cc1	none
O=C(Nc1ccc(NC(=O)c2cccs2)c(Cl)c1)c1cccs1	SENP7 block 53, SENP6 block 63 | SENP8 conf inactive | SENP6 conf 51 | SENP7 confirm 80 | Casp3 select inactive | SENP luc ctr inactive
CCN(CC)C(=O)CSc1ncnc2c(-c3cccs3)nsc12	SENP6 block 57 (no result: Platelet DG rel) | SENP8 conf inactive | SENP6 conf inactive | SENP7 confirm inactive | Casp3 select inactive | SENP luc ctr inactive
Cc1oc2ccc(OCc3cccc(Cl)c3)cc2c1C(=O)O	SENP8 block-1 71, SENP6 block 75 | SENP8 conf inactive | SENP6 conf inactive | SENP7 confirm inactive | Casp3 select inactive | SENP luc ctr inactive
CC(=O)Oc1[nH]c(=O)c2cccc3c2c1CCC3	none (no result: SENP7 block, Platelet DG rel, SENP8 block-1, SENP6 block)
Cc1cc(C(=O)Nc2nnc(C(F)(F)F)s2)cs1	SENP7 block 58, SENP8 block-1 65, SENP6 block 76 | SENP8 conf 66 | SENP6 conf 68 | SENP7 confirm 86 | Casp3 select 84 | SENP luc ctr inactive
CC1CCN(S(=O)(=O)c2ccc3c(c2)N(CC(=O)N(C)Cc2ccco2)C(=O)CO3)CC1	none
CN(CC(=O)Nc1cccc(F)c1)C(=O)c1ccccc1Cc1ccccc1	none
Nc1cccc(-c2cnc3ccccc3n2)c1	SENP7 block 58, SENP8 block-1 51, SENP6 block 68 | SENP8 conf inactive | SENP6 conf inactive | SENP7 confirm 78 | Casp3 select 75 | SENP luc ctr inactive
COc1cc(CC(=O)OCC(=O)NCc2ccco2)cc(OC)c1OC	none (no result: Platelet DG rel)
O=C(Nc1ccc2nc(C3CC3)n(Cc3ccc(F)cc3)c(=O)c2c1)c1ccco1	none
COC(=O)CSc1nnc(C2COc3ccccc3O2)n1-c1ccccc1 (configuration not stated)	SENP7 block 76 | SENP8 conf inactive | SENP6 conf inactive | SENP7 confirm inactive | Casp3 select inactive | SENP luc ctr inactive
Oc1ccccc1/C=N/Nc1nccnc1Cl	SENP7 block 93, SENP8 block-1 83, SENP6 block 80 | SENP8 conf 91 | SENP6 conf 91 | SENP7 confirm 100 | Casp3 select 94 | SENP luc ctr 93
CCC(C)NC(=O)c1nn(Cc2ccccc2)c(=O)c2ccccc12 (configuration not stated)	none
O=C(c1ccc(Cl)cc1)C1CCN(CC(=O)N2CCCCC2)CC1	none
COc1ccccc1C(=O)O/N=C(\N)c1ccc(Cl)cc1	none
N#Cc1c(NC(=O)CSc2ncn[nH]2)sc2c1CCCCC2	SENP8 block-1 68, SENP6 block 76 | SENP8 conf inactive | SENP6 conf 83 | SENP7 confirm 89 | Casp3 select inactive | SENP luc ctr inactive
O=C(Nc1ccc(N2CCCC(O)C2)cc1)c1snc2c(=O)[nH]cnc12 (configuration not stated)	none
COc1cccc(C(=O)Nc2ccc(NC(=O)C3CC3)cn2)c1	SENP7 block 82, SENP8 block-1 60, SENP6 block 85 | SENP8 conf 69 | SENP6 conf 69 | SENP7 confirm 89 | Casp3 select 89 | SENP luc ctr inactive
CCC(=O)N1CCC1(C)C(=O)NCc1ccccc1SC (configuration not stated)	none (no result: SENP7 block, Platelet DG rel, SENP8 block-1, SENP6 block)
COc1ccc(NC(=O)N2CCC(n3cnc4ccccc43)CC2)cc1	none
COC(=O)c1c(SCc2cccc3ccccc23)nc(=O)[nH]c1C	none
CC(C)(C)C(=O)Nc1sc(-c2ccccc2)cc1C(=O)O	SENP6 block 58 | SENP8 conf inactive | SENP6 conf inactive | SENP7 confirm 70 | Casp3 select inactive | SENP luc ctr 52
O=C(CSC(=S)N1CCCC1)c1ccccc1	SENP7 block 54, SENP6 block 64 | SENP8 conf 52 | SENP6 conf 52 | SENP7 confirm 78 | Casp3 select 70 | SENP luc ctr 56
COc1ccc(C(=O)Nc2nc3ccc(OC)cc3s2)cc1	none
CCc1ccc(-c2nc(-c3ccncc3)no2)cc1	SENP7 block 90, SENP8 block-1 80, SENP6 block 87 (no result: Platelet DG rel) | SENP8 conf 84 | SENP6 conf 88 | SENP7 confirm 97 | Casp3 select 80 | SENP luc ctr 67
COc1cccc(/C=N/Nc2ncnc(Cl)c2N)c1O	none
O=C(Nc1cccc(Cl)c1)Nc1ccccc1C(=O)O	SENP7 block 99.9, Platelet DG rel 75.5, SENP8 block-1 96.6, SENP6 block 99.3 | SENP8 conf 98.3 | SENP6 conf 101.0 | SENP7 confirm 104.0 | Casp3 select 99.3 | SENP luc ctr 99.6
COc1cccc(/C=N/NC(=S)Nc2cccc(C(=O)O)c2)c1O	SENP7 block 97.6, SENP8 block-1 95.3, SENP6 block 96.8 | SENP8 conf 98.5 | SENP6 conf 99.0 | SENP7 confirm 101.9 | Casp3 select 97.2 | SENP luc ctr 83.9
Cc1cc(C)nc(NC(=O)/C=C/c2ccccc2Cl)n1	none
CC(C)N1CCC1(C)C(=O)Nc1cccc2ccccc12 (configuration not stated)	none (no result: SENP7 block, Platelet DG rel, SENP8 block-1, SENP6 block)
Cc1cc(C(=O)N/N=C2\CC(=O)c3ccccc32)c(C)n1-c1ccc(F)cc1	SENP6 block 73.2, SENP8 block-2 79.1 | SENP8 conf inactive | SENP6 conf inactive | SENP7 confirm inactive | Casp3 select 50.7 | SENP luc ctr inactive
